From PubChem BioAssay (EPA / NIEHS)
Inconclusive results are not listed. The source made the active and inactive calls. The calls were made as follows, unless noted: active = hit-call score of the fitted dose curve at least 0.9, where 1 is the maximum; inactive = score below 0.9.

Key:
[1] = CCTE_Shafer_MEA_dev_firing_rate_mean: CCTE's Neural Network Formation Assay for Mean Firing Rate, Shafer Lab (AID 2284031)
Method in brief: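 Primary rat cortical neurons on 48-well MEA plates, exposed from plating day 0 with dosing renewed on DIV 5 and 9. Mean well firing rate over active electrodes, recorded days 5, 7, 9, 12, summarised as trapezoidal AUC.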

[2] = CCTE_Shafer_MEA_dev_per_burst_spike_percent: CCTE's Neural Network Formation Assay for Percent of Spikes in a Burst, Shafer Lab (AID 2284032);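 also: fitted as a decrease in burst spike percentage below DMSO baseline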
Method in brief: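 Rat primary cortical neurons on 16-electrode MEA wells, dosed from plating day 0 for 12 days with renewal on DIV 5 and 9; spikes-in-bursts percentage averaged over bursting electrodes, collapsed as AUC across days 5, 7, 9, 12; loss direction versus DMSO.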

[3] = CCTE_Shafer_MEA_dev_active_electrodes_number: CCTE's Neural Network Formation Assay for Number of Active Electrodes, Shafer Lab (AID 2284040; active = hit-call score of the fitted dose curve at least 0.9, where 1 is the maximum;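 also: potency for loss of active electrodes versus DMSO so lower counts are hits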)
Method in brief: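 Primary rat cortical neurons on 16-electrode MEA wells, exposed from day 0 through day 12 with compound renewed at DIV 5 and 9 feeds. Active electrodes (mean firing ≥5 spikes/min) counted at DIV 5, 7, 9, 12; trapezoidal AUC across days, loss-of-signal versus DMSO.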

[4] = CCTE_Shafer_MEA_dev_burst_rate: CCTE's Neural Network Formation Assay for Burst Rate, Shafer Lab (AID 2284042)
Method in brief: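 Exposure ran continuously over 12 days of network development in rat cortical cultures, with compound refreshed during full media changes on DIV 5 and 9. Single-electrode bursts per recording time, well-mean over active electrodes, trapezoidal AUC across days 5–12, fitted downward relative to DMSO.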

[5] = CCTE_Shafer_MEA_dev_bursting_electrodes_number: CCTE's Neural Network Formation Assay for Number of Bursting Electrodes, Shafer Lab (AID 2284043; active = hit-call score of the fitted dose curve at least 0.9, where 1 is the maximum;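 also: potency is for loss of bursting electrodes relative to DMSO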)
Method in brief: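 Primary rat cortical neurons were cultured on PEI-coated 48-well MEA plates (16 electrodes/well) and exposed from plating through day 12, with compound renewed at feeds on DIV 5 and 9. Electrodes bursting ≥1 per 2 min were counted on DIV 5, 7, 9, 12; trapezoidal AUC taken.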

[6] = CCTE_Shafer_MEA_dev_per_burst_interspike_interval: CCTE's Neural Network Formation Assay for Burst Interspike Interval, Shafer Lab (AID 2284044);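 also: mean spike spacing inside bursts as AUC over recordings on days 5 7 9 12; potency for a decrease of within-burst interspike interval below DMSO level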
Method in brief: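 Primary rat cortical neurons on 48-well MEA plates, exposed from day 0 through day 12, treatment renewed at DIV 5 and 9. Within-burst interspike interval recorded days 5, 7, 9, 12, well-averaged, summarised as AUC; negative fit versus DMSO.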

[7] = CCTE_Shafer_MEA_dev_burst_duration_mean: CCTE's Neural Network Formation Assay for Mean Burst Duration, Shafer Lab (AID 2284045)
Method in brief: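 Primary rat cortical neurons on PEI-coated 16-electrode MEA wells, exposed from plating through day 12 with compound renewed at DIV 5 and 9; spontaneous activity recorded days 5, 7, 9, 12. Well-mean burst duration collapsed as trapezoidal AUC, fitted for loss versus DMSO.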

[8] = CCTE_Shafer_MEA_dev_interburst_interval_mean: CCTE's Neural Network Formation Assay for Mean Interburst Interval, Shafer Lab (AID 2284046);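 also: well-mean interburst interval of bursting electrodes as AUC over four recording days; curve fitted for decrease in interburst interval relative to DMSO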
Method in brief: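 Primary rat cortical neurons on PEI-coated 48-well MEA plates (laminin added with cells at plating) (16 electrodes/well), exposed from plating day 0 with renewal at DIV 5 and 9. Mean inter-burst interval averaged over bursting electrodes, AUC across days 5, 7, 9, 12; DMSO baseline.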

[9] = CCTE_Shafer_MEA_dev_inter_network_spike_interval_mean: CCTE's Neural Network Formation Assay for Mean Inter-network Spike Interval, Shafer Lab (AID 2284047)
Method in brief: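 Mean time between consecutive network-spike peaks, recorded extracellularly (adaptive spike detection) on DIV 5, 7, 9 and 12, summarized as trapezoidal AUC. Rat cortical cultures on MEAs dosed continuously days 0–12, re-dosed at feeds; loss-of-signal fit relative to DMSO.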

[10] = CCTE_Shafer_MEA_dev_network_spike_number: CCTE's Neural Network Formation Assay for Number of Network Spikes, Shafer Lab (AID 2284048);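 also: synchronized bursts across electrodes counted on days 5 7 9 12 and integrated as AUC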
Method in brief: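 Primary rat cortical neurons were seeded at 1.5 x 10^5 cells/well on PEI-coated 16-electrode MEA wells with laminin, exposed from plating day 0, compound renewed at DIV 5 and 9. Network spikes were recorded on days 5, 7, 9, 12 and summarized as trapezoidal AUC versus DMSO.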

[11] = CCTE_Shafer_MEA_dev_network_spike_peak: CCTE's Neural Network Formation Assay for Mean Number of Electrodes in Network Spike, Shafer Lab (AID 2284049);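 also: fitted for loss of signal meaning fewer electrodes in network spikes than DMSO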
Method in brief: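 Continuous 12-day exposure of rat cortical cultures, starting at plating, on MEA plates. Endpoint: electrodes participating in network-spike peaks, AUC across DIV 5–12, DMSO as negative control.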

[12] = CCTE_Shafer_MEA_dev_spike_duration_mean: CCTE's Neural Network Formation Assay for Mean Spike Duration, Shafer Lab (AID 2284051);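 also: mean network spike duration pooled as area under curve over DIV 5 to 12 recordings; potency for a decrease in mean network spike duration versus DMSO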
Method in brief: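 Spontaneous activity was recorded on days 5, 7, 9 and 12 from rat cortical cultures grown on microelectrode arrays and dosed continuously from day 0, with media and compound renewed after the DIV 5 and 9 recordings. Network-spike duration was collapsed by area under the curve.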

[13] = CCTE_Shafer_MEA_dev_per_network_spike_spike_number_mean: CCTE's Neural Network Formation Assay for Mean Number of Spikes in a Network Spike, Shafer Lab (AID 2284053);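 also: fitted as decrease in spikes per network spike relative to DMSO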
Method in brief: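 Mean spike count within each network spike, taken in a 0.05 s window at its peak, was recorded on days 5, 7, 9 and 12 and integrated as trapezoidal area under the curve. Rat cortical cultures on MEA plates received continuous compound from day 0, refreshed at medium changes on DIV 5 and 9.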

[14] = CCTE_Shafer_MEA_dev_per_network_spike_spike_percent: CCTE's Neural Network Formation Assay for Percent of Spikes in a Network Spike, Shafer Lab (AID 2284054)
Method in brief: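 Primary rat cortical neurons on 16-electrode MEA wells (PEI-coated, laminin at plating), exposed from day 0 with renewal at DIV 5 and 9; spikes within 0.05 s of network-spike peaks over total spikes, AUC across days 5, 7, 9, 12.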

[15] = CCTE_Shafer_MEA_dev_LDH: CCTE's Lactate Dehydrogenase Assay for Cytotoxicity in the Neural Network Formation Assay, Shafer Lab (AID 2284068; active = hit-call score of the fitted dose curve at least 0.9, where 1 is the maximum;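 also: exposure for twelve days from plating with re-dosing on DIV 5 and 9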)
Method in brief: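 Primary rat cortical neurons were cultured on PEI-coated MEA plates and exposed from plating through day 12, with compound renewed at medium changes on DIV 5 and 9. LDH activity was read spectrophotometrically; loss of signal versus DMSO indicates reduced viability.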

[16] = CCTE_Shafer_MEA_dev_AB: CCTE's Alamar Blue Assay for Cytotoxicity in the Neural Network Formation Assay, Shafer Lab (AID 2284083; active = hit-call score of the fitted dose curve at least 0.9, where 1 is the maximum;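 also: resazurin reduction fluorescence as viability of cultured neurons; twelve days of exposure from plating with re-dosing on DIV 5 and 9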)
Method in brief: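 Resazurin fluorescence, relative to DMSO, gauges viability after twelve days of exposure that began at plating of rat cortical neurons (1.5 x 10^5 cells/well, 48-well MEA); treatment renewed with full medium exchange on DIV 5 and 9.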

[17] = CCTE_Shafer_MEA_dev_mutual_information_norm: CCTE's Neural Network Formation Assay for Mutual Information Normalization, Shafer Lab (AID 2284091)
Method in brief: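 Rat cortical cultures, 48-well MEA, continuous exposure DIV 0–12 with full media/compound change DIV 5 and 9. Readout: inter-electrode mutual information, AxIS adaptive spike detection; AUC across DIV 5/7/9/12 recordings; DMSO baseline, negative fitting direction.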

[18] = UKN2_HCS_IMR90_neural_migration: University of Konstanz (UKN) Leist Lab Neural Crest Cell Migration Assay in human induced IMR90 Pluripotent Stem Cells (UKN2) (AID 2284204); settings: actives raise or lower the signal
Method in brief: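 iPSC-derived IMR90 neural crest cells on PLO/laminin/fibronectin were seeded around silicone stoppers; after stopper removal, migration in N2-S medium with EGF and FGF ran 24 h before 24 h chemical exposure. Calcein-AM/Hoechst high-content imaging; bidirectional fit versus DMSO.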

[19] = IUF_NPC1b_proliferation_BrdU_72hr: Leibniz Research Institute for Environmental Medicine (IUF) 72-hour Neural Progenitor Cell Bromodeoxyuridine (BrdU) Proliferation Assay (NPC1b) (AID 2284207)
Method in brief: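 hNPC spheres (primary, GW 16-19 fetal cortex), single sphere/well, EGF+FGF medium; 72 h compound, no renewal; BrdU pulse last 16 h; luminescent ELISA; activity vs DMSO baseline; growth-factor withdrawal as positive control.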

[20] = IUF_NPC1a_proliferation_area_72hr: Leibniz Research Institute for Environmental Medicine (IUF) 72-hour Neural Progenitor Cell Proliferation Area Assay (NPC1a) (AID 2284208)
Method in brief: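 Single 0.25–0.35 mm human fetal neural progenitor spheres in proliferation medium with EGF and FGF, exposed 72 h from plating without renewal at 37C, pH 7.2-7.6. Sphere area growth measured by automated phase-contrast imaging, relative to DMSO.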

[21] = IUF_NPC1_viability_72hr: Viability Assessment at 72 hours in the Leibniz Research Institute for Environmental Medicine (IUF) Neural Progenitor Cell Proliferation Assay (NPC1) (AID 2284209)
Method in brief: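 Single spheres (0.25-0.35 mm) of human fetal cortex-derived neural progenitor cells were grown in proliferation medium with EGF and FGF at 37C and 5% CO2. They were exposed for 72 h without renewal, and viability was read by alamar blue resorufin fluorescence.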

[22] = CCTE_Mundy_HCI_Cortical_Synap_Neur_Matur_NeuriteSpotCountPerNeuriteLength: CCTE's Synaptogenesis and Neurite Maturation Assay in rat cortical cells for Neurite Spot Count per Neurite Length, Mundy Lab (AID 2284210)
Method in brief: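 Rat primary cortical cultures, glia arrested with AraC at DIV 5, were dosed with media change at DIV 7 and fixed at DIV 12. Synaptophysin puncta per MAP2-labelled neurite length were quantified by high-content imaging versus DMSO.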

[23] = CCTE_Mundy_HCI_Cortical_Synap_Neur_Matur_BPCount: CCTE's Synaptogenesis and Neurite Maturation Assay in rat cortical cells for Branch Point Count, Mundy Lab (AID 2284211)
Method in brief: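 Rat primary cortical cultures, AraC added DIV 5; chemicals dosed DIV 7 through DIV 12. Fixed cells stained for MAP2, synaptophysin and Hoechst; neurite branch points counted by automated high-content imaging, fitted relative to DMSO.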

[24] = CCTE_Mundy_HCI_Cortical_NOG_NeuriteCount: CCTE's Neurite Outgrowth Assay in rat cortical cells for Neurite Count, Mundy Lab (AID 2284212);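 also: cells fixed about two days after chemical exposure began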
Method in brief: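 Neurite number per cell from high-content imaging of betaIII-tubulin immunostaining, with Hoechst nuclear counterstain.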

Measured: AC50

CC(C)O
active: [2] 10.2 µM | [3] 7.59 µM | [5] 11.8 µM | [6] 10.2 µM | [11] 8.39 µM | [12] 14.3 µM | [13] 5.31 µM | [19] 91.7 µM
inactive: all other assays above
